Screens from PubChem BioAssay.
The sample as a whole holds a higher share of hits than the screen did.
Tgondii IFNg: T. gondii growth inhibition with IFN-gamma, primary screen, cell-based; activity change, negative = inhibition, % (concentration not given with the values); Toxoplasma gondii growth in IFN-gamma-treated host cells; hits give low values; 3.8% of 69,000 active; AID 1259416, 2018; in the data active = activity change below about -70%, passing the limit was not always enough;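 also: host cells are HeLa cells infected with Toxoplasma gondii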
Hits are given with their value; 0 = inactive; ! = a repeat was not active.

SMILES	Tgondii IFNg
COc1ccc(-c2nc(Cn3ccn4nc(-c5ccccc5OC)cc4c3=O)c(C)o2)cc1	0
CC(C)(c1ccc(Oc2cccc(N)c2)cc1)c1ccc(Oc2cccc(N)c2)cc1	0
Cn1nc(CN2CCCC(OCc3cccnc3)C2)c2c(Cl)cccc21 (configuration not stated)	0
Cc1nc(C(F)(F)F)ccc1C(=O)NC1CCCN(Cc2cnn(C)c2C)CC1 (configuration not stated)	0
COc1ccc(NC(=O)N2CCC(c3nc(C(=O)N4CCCCC4)c(C)o3)CC2)c(C)c1	0
CCOc1ccc(S(=O)(=O)N2CCc3nc(-c4cccc(OC)c4)sc3C2)cc1	0
CC(=O)N1Cc2cc(C)ccc2OC2(CCCN(CC(=O)c3cc(C)sc3C)C2)C1 (configuration not stated)	0
Cc1c(C)c(C)c(S(=O)(=O)Nc2cc(-c3ccccc3)nn2CCC#N)c(C)c1C	-88
C[C@H]1CCCCO[C@H](CN(C)S(=O)(=O)c2ccccc2)[C@@H](C)CN([C@@H](C)CO)C(=O)c2cc(NC(=O)Nc3ccc4c(c3)OCO4)ccc2O1	-91
CC(C)N1CCNC(=O)C1CC(=O)NC1(CN2CCCC2)CCCCC1 (configuration not stated)	0
CC(C)c1csc(-c2ccc(S(=O)(=O)NCCN3CCCCC3C)s2)n1 (configuration not stated)	0
CCN1c2cc(C)ccc2-n2cccc2C12CCN(S(=O)(=O)c1ccc3c(c1)CCCC3)CC2	-81
Cc1cccc(Nc2ncnc3ccccc23)c1	0
O=C(OCc1ccccc1)c1ccccc1	0
O=C(NCc1ccc(-c2ccc(F)cc2F)o1)Nc1ccc(Cl)cc1	0
CC1(C)C(=O)NC2=C1C(=O)C(=O)c1ccccc12	-82
Cc1cc2oc(=O)cc(C)c2cc1NC(=O)c1cnc(CN2CCCC2)s1	0
COC(=O)C1=C(C)NC(C)=C([N+](=O)[O-])[C@H]1c1ccccc1C(F)(F)F	0
COc1ccc(C(=O)N2CCc3c([nH]c4ccccc34)C2c2ccc(SC)cc2)cc1 (configuration not stated)	-105
CO/N=C1\CC(C)(C)Cc2c(-c3ccn(C(=O)c4cccs4)n3)sc(SC)c21	-76
CN1C(=O)CCc2cc(NC(=O)C3CCC3)ccc21	0
O=C1c2cccc3cccc(c23)C(=O)N1CCO	0
Cn1ccnc1SCCn1ccnc1-c1ccc(Cl)s1	0
Cc1ccc(C(=O)N2CCC[C@@]3(C(=O)N(C)C)CN(c4nnc(C)o4)C[C@H]3C2)cc1	0
Cc1ccc(C)c(NC(=O)c2ccc(-c3nc(CN4CCN(c5ccccc5)CC4)c(C)o3)cc2)c1	0
SMILES	Tgondii IFNg
CCS(=O)(=O)N1CC2(CCN(Cc3ccsc3)C2)C1	0
CC(=O)c1c(C)nn(CC(=O)N2CCC(c3noc(-c4ccncc4)n3)CC2)c1C	0
O=C(O)c1ccc(Nc2nc(-c3ccccc3)c3cc(Cl)ccc3n2)cc1	0
Cc1noc(C)c1C(=O)OCc1ccc(-c2ccc(F)cc2F)o1	0
CS(=O)(=O)N1CCO[C@H]2[C@@H](OCc3ccccn3)CC[C@H]21	0
Cc1nc(N2CCOCC2)nc2c1COCC21CCN(Cc2cccnc2)C1 (configuration not stated)	0
COC(=O)c1[nH]ncc1CN1CCCN(c2ccc(F)cc2)CC1	0
O=C(O)C1CN(c2nc(-c3ccccc3)nc3c2CCC3)CCN1 (configuration not stated)	0
O=c1nc(Nc2ccc(OC(F)(F)F)cc2)c2ccccc2o1	0
CCCn1ccnc1CN(C)Cc1ccc(-n2cccn2)cc1	0
Cc1cc(C)n(Cc2nc(-c3ccc(NC(=O)c4ccc(Cl)cc4)cc3)oc2C)n1	0
Cc1ccc2c(c1)cc(S(=O)(=O)c1ccccc1)c(=O)n2CC(=O)N1CCCCC1	0
Cc1ncc(CN2CCOC(C)(C(=O)N(C)C)C2)cn1 (configuration not stated)	0
CCc1ccc(S(=O)(=O)N2CCC3(CC2)c2cccn2-c2ccc(C)cc2N3CC)cc1	0
CCN1c2ccccc2[C@@H]2CN(CC(=O)O)CC[C@H]21	0
Cc1cc(C)c(N(Cc2ccccc2)S(=O)(=O)c2ccc(OCCNC(=O)c3cc4ccccc4o3)cc2)c(C(=O)NO)c1	-72!
COc1ccc(S(=O)(=O)N(C)C[C@H]2OCCCC[C@H](C)Oc3ccc(NC(=O)Cc4ccccc4)cc3C(=O)N([C@@H](C)CO)C[C@@H]2C)cc1	-108
Cc1nnc(-c2ccc3ccn(CC(=O)Nc4ccccn4)c3c2)o1	0
COc1ccccc1-c1ccc2c(c1)[C@H]1[C@H](CCN1Cc1ccccc1F)[C@@H](CO)N2	0
CC(C)CCNC(=O)C1(CC2CC(c3ccccc3)=NO2)CCN(C(=O)C(C)C)CC1 (configuration not stated)	0
Cc1cccc(C(=O)N2CCc3c([nH]c4ccccc34)C2c2cccnc2)c1 (configuration not stated)	-108.5
CCc1cn[nH]c1C1CCN(C(=O)c2cc(=O)[nH]c3ccc(F)cc23)CC1	0
Cn1nc(CN2CCOCC2)c2c1CN(Cc1ccoc1)C2	0
CCCCCN(C)C(=O)c1ncn2c1CN(CC1CC1)S(=O)(=O)c1ccccc1-2	0
CCC(=O)N1C[C@@H]2OCCN(Cc3cnn(C)c3)[C@H]2C1	0
SMILES	Tgondii IFNg
Cc1cc(C)c(S(=O)(=O)N2CCc3nc(-c4ccccc4)sc3C2)cc1C	-89
Cc1[nH]n(-c2ccccc2)c(=O)c1N=Nc1c(C)n(C)n(-c2ccccc2)c1=O	-92
Cc1nn(C)c(C)c1NC(=O)c1cccc(CN2CCc3ccccc3C2)c1	0
CCCCc1nc(-c2nccn2CCN2CCNC2=O)c(Cl)[nH]1	0
C[C@@H]1CCCCO[C@H](CN(C)S(=O)(=O)c2ccccc2)[C@@H](C)CN([C@H](C)CO)C(=O)c2cc(NC(=O)Nc3ccc4c(c3)OCO4)ccc2O1	0
CCOc1ccc(N(Cc2nc(-c3ccc(C)cc3)oc2C)S(=O)(=O)c2ccccc2)cc1	0
CCOC(=O)C1CCCN(C(=O)C2=C(C)C(=O)OC23CCN(S(C)(=O)=O)CC3)C1 (configuration not stated)	0
Cc1cccc(CN2CCN(C(=O)c3cn(-c4ccccc4)nn3)C(C)C2=O)c1 (configuration not stated)	0
Cc1nc2ccccn2c(=O)c1CCN1CCC(C(=O)c2ccc(F)cc2)CC1	0
Cc1cnc(N2Cc3ccnn3CC(COCC(=O)N(C)C)C2)nc1 (configuration not stated)	0
Cc1nc(-c2ccc(Cl)cc2)sc1CCNC(=O)COc1ccccc1F	0
O=C(NCc1cc(Cl)c2c(c1)OCCCO2)c1cccc(Nc2ncccn2)c1	-71
CC(C)C(=O)NCc1csc(C2CCCN(C(=O)c3c(F)cccc3F)C2)n1 (configuration not stated)	0
Nc1nnc(-c2cccc(Cl)c2Cl)c(N)n1	0
CCN(CC)C(=O)CN1CCC(Cc2cc(NC3CCCC3)nc(C)n2)CC1	0
CCOc1ccccc1-c1nc(Cn2nnc(C(=O)Nc3c(C)cccc3C)c2C)c(C)o1	0
COc1cccc(CC(=O)N2CCC3(CC2)Nc2ccc(Cl)cc2-n2cccc23)c1	0
COc1ccc(NC(=O)c2nnn(Cc3nc(-c4ccc(C)cc4)oc3C)c2C)cc1	-95
Cc1ccc(C(=O)N2C[C@H](OCc3cccnc3)[C@@H]3OCCC[C@@H]32)o1	0
CC(=O)NCC(=O)N1[C@@H]2CC[C@H]1c1ccc(Nc3ncc(C(F)(F)F)c(NC4CCC4)n3)cc12	-74
